Bioassay records as filed in PubChem.
D2 antagonist = antagonists of human D2 dopamine receptor; P14416; inhibition, % at 10 µM; 2% of 340,000 active; HEK293 TREx D2 cells, calcium flux, dopamine EC80; in the data active = inhibition above about 30%; inactive = below that, where a call was filed; also: 0% is about no effect
Target sequence (P14416 whole entry, looked up): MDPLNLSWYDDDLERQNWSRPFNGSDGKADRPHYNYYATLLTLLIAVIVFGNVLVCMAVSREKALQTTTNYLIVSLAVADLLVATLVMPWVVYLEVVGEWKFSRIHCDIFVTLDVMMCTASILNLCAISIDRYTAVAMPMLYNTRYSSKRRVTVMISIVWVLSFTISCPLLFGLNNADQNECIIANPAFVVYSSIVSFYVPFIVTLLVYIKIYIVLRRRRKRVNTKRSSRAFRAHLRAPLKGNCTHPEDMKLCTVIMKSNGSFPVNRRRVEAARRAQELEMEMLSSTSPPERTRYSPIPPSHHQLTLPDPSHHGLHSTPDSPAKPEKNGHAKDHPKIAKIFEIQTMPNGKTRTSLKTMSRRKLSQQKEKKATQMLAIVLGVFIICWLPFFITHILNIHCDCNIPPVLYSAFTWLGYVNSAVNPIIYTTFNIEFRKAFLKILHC
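Measurement of antagonist activity uses fluorescent calcium dye in inducible HEK293 T-REx D2 cells: 10 s baseline, compound addition with 180 s read, EC80 dopamine addition with a further 180 s read.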
D2 ag-1 = activates the human D2 dopamine receptor; activation, % at 2 µM; 0.53% of 340,000 active; HEK293 T-REx D2 cells, calcium flux agonist mode;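 active = activation over 3 SD above normal in the single-dose calcium agonist read, cut at about 30% in these data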; also: 0% is about no effect
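Agonism scored from kinetic calcium signal (1 read/sec, 180 s) following compound pin transfer, after a 10 s baseline. Cells: HEK293 Trex line expressing inducible D2 receptor coupled to calcium, dye-loaded after overnight culture at 30 C.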
D2 PAM-1 = potentiates the human D2 dopamine receptor allosterically. 0.23% of 360,000 active. P14416. potentiation, % (concentration not given with the values). DiscoveRx D2 beta-arrestin cells, luminescence, 90 min; 100% = 57 uM dopamine signal; in the data active = potentiation above about 50%; inconclusive = mostly about 30% to 49%
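PathHunter D2 cells, attached overnight at 37 deg C, received compound in DMSO plus dopamine at EC20 (50 nM final) for 90 min at 37 deg C. Beta-arrestin recruitment was read as luminescence after 1 h with detection reagent at ambient temperature.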
D2 ag-2 = agonists of human D2 dopamine receptor (beta-arrestin); P14416; DiscoveRx PathHunter D2 beta-arrestin, luminescence, 90 min; 100% = 57 uM dopamine signal; activation, % (test concentration not listed); 0.084% of 360,000 active; AID 624465; in the data active = activation above about 40%; inconclusive = between about 15% and that limit
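Agonist mode: compounds alone added to overnight-plated D2 PathHunter cells for 90 min at 37 C, with 57 uM final dopamine (EC100) defining full response. Beta-arrestin recruitment detected by chemiluminescent reagent, read after 1 h at ambient temperature.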
D2 PAM-2 = D2 dopamine receptor (human) potentiation. 0.34% of 340,000 active. AID 485347. P14416. potentiation, % at 10 µM. HEK293 T-REx D2, calcium flux, EC20 dopamine potentiation;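 active = potentiation over 3 SD above the plate norm, cut at about 30% in these data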; also: 0% is about no effect
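Cells plated with tetracycline inducer and held overnight at 30 C; calcium dye loaded 30–90 min at room temperature; baseline taken, compound added and read 180 s; EC20 dopamine then added and read 180 s.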
* marks the source's active call; other numbers are inactive results; ? = inconclusive; / = not tested or not shown; ! = not active in a repeat. Shown are actives, neighbours in structure and some others; about 2.4% of the full set was active somewhere.

SMILES | D2 antagonist | D2 ag-1 | D2 PAM-1 | D2 ag-2 | D2 PAM-2
CCn1c(Cc2ccccc2)nnc1SCC(=O)Nc1ccc(N2CCOCC2)c(Cl)c1 | 39* | 0 | -4 | -1 | 13
CS(=O)(=O)N(CC(=O)Nc1ccc2c(c1)OCCO2)c1ccc2c(c1)OCO2 | -8 | -2 | -13 | -4 | 48*
COc1ccc(NC(=O)CSc2nc(O)c(Cc3ccccc3)c(=O)[nH]2)cc1 | 53* | 0 | -15 | 0 | 13
O=C1c2ccccc2CCCC12N=NCC2c1cccc2ccccc12 (stereo not given) | / | / | 119* | ? | /
CN(C)C(=O)c1ccc(NC(=O)Cn2nnnc2-c2ccccc2F)cc1 | / | / | / | / | 6
CCc1ccc(Cn2c(CNS(=O)(=O)c3ccc(F)c(Cl)c3)nc3cccnc32)cc1 | / | 0 | / | / | -5
CC(C)(C)n1nnnc1CN1CCN2CCCC2C1 (stereo not given) | 37* | 1 | 0 | 1 | 14
CCOC(=O)N1CCN(C(=O)c2ccc(OC)c(OC)c2)CC1 | -13 | -1 | -12 | -3 | -4
O=C(CCCN1CCC(c2ccccc2)C1)c1ccc2c(c1)OCCO2 (stereo not given) | 79* | 3 | -30 | -1 | -23
CC(=O)c1ccccc1OCC(O)CN1CCN(CCN2C(=O)c3cccc4cccc(c34)C2=O)CC1 (stereo not given) | 36* | -2 | -15 | -2 | -23
Cc1sc2nc(SCc3nc(-c4ccccc4)no3)n(-c3ccccc3)c(=O)c2c1C | 9 | 0 | 5 | -3 | 34*
COc1ccccc1Nc1nn2c(=O)c3ccc(C(=O)N4CCCC(C)C4)cc3nc2s1 (stereo not given) | -42 | -1 | -11 | -6 | 37*!
C=CCn1c(=NC(=O)c2ccccc2[N+](=O)[O-])sc2cc(S(C)(=O)=O)ccc21 | 3 | -1 | 71* | ? | 13
CC(=O)c1cc(-c2ccc(F)cc2)n(CC(=O)NCc2ccc(C)cc2)c1C | / | 1 | / | / | 7
COc1ccc(Cc2nnc(NC(=O)c3c(-c4ccccc4)noc3C)s2)cc1 | -18 | -2 | -2 | -3 | 34*
Cc1cc(NC(=O)C2C3C(=O)N(CC4CCCO4)C(C(=O)NCc4ccccc4)C34C=CC2(C)O4)no1 (stereo not given) | 33* | 1 | -5 | -2 | 6
Cc1cc2ccccn2c1C(=O)c1ccc([N+](=O)[O-])o1 | 36* | 0 | 28 | 7 | 2
CCOC(=O)C1CCN(Cc2ccc3ccccc3c2)CC1 | 9 | 13 | -3 | 0 | -16
CCOc1ccc(/C=C/c2nc(C#N)c(N3CCCCC3)o2)cc1 | / | 0 | / | / | 4
CCCS(=O)(=O)NCCc1sc2nc(-c3ccc(Cl)cc3)nn2c1C | / | / | / | / | 1
COc1ccc(-c2cc(C)no2)cc1S(=O)(=O)NC1CCC(C)CC1 (stereo not given) | / | 0 | / | / | 2
COc1ccc(CCN(C)C(=O)CCNS(=O)(=O)c2ccccc2C(F)(F)F)cc1OC | 35* | 0 | 6 | -1 | 7
[N-]=C=C1C(=O)NC(=O)C([n+]2ccc(-c3ccncc3)cc2)C1c1ccccc1C(F)(F)F (stereo not given) | 35* | -1 | 5 | 7 | 3
COc1ccccc1/C=C/C(=O)Nc1ccc2c(c1)OCCO2 | 34* | 0 | -37 | 1 | -37
Cc1ccc(S(=O)(=O)c2ccc([N+](=O)[O-])cn2)cc1 | 4 | 0 | 24 | -7 | 8
SMILES | D2 antagonist | D2 ag-1 | D2 PAM-1 | D2 ag-2 | D2 PAM-2
O=C(Nc1nc2ccc(F)cc2s1)C1CCN(S(=O)(=O)c2cc([N+](=O)[O-])ccc2Cl)CC1 | 15 | 1 | ? | 11 | -2
C/C(Cn1nnc([N+](=O)[O-])n1)=N\NC(=O)c1ccccc1 | -7 | 1 | 59* | 7 | 2
COc1ccc(C(=O)/C=C2\Sc3ccccc3N2C)cc1 | 41* | -1 | -13 | -8 | -1
Cc1ccc(N2CC(C(=O)N3CCC(C(=O)Nc4cccc(Br)c4)CC3)CC2=O)cc1 (stereo not given) | 39* | 0 | -15 | -2 | 4
COc1ccccc1N1CCN(C(=O)C2CC=CCC2C(=O)O)CC1 (stereo not given) | 33* | 0 | -35 | -2 | -28
O=C(NCC1CCCO1)c1nnc(Cc2ccc(F)cc2)o1 (stereo not given) | 39* | 1 | -4 | -4 | -3
CC(NC(=O)c1ccco1)C(=O)N1CCN(c2ccccc2)CC1 (stereo not given) | -4 | 1 | 9 | 1 | -11
COc1ccccc1N1CCN(CCN(C(=O)c2ccc(F)cc2)c2ccccn2)CC1 | 61* | 1 | -35 | -3 | -20
CN(C)c1ccc(C(=O)N2CCCC(N3CCN(Cc4ccc5c(c4)OCO5)CC3)C2)cc1 (stereo not given) | 32* | 1 | -44 | -5 | -23
CCc1cccc(NC(=O)CC(c2ccc(OC)cc2)N2Cc3ccccc3C2=O)c1 (stereo not given) | / | 0 | / | / | -6
COc1ccc(OC)c([N+](=O)[O-])c1C(N)=O | 7 | 0 | 50* | 8 | -8
N/C(=N\OC(=O)c1cccs1)c1cccc([N+](=O)[O-])c1 | -7 | 1 | 69* | 42* | 4
O=C1NC[C@@H](Cc2cccc3ccccc23)N(CC2(c3ccccc3)CC2)C1=O | 12 | 0 | 2 | -1 | 32*
COc1ccc2c(c1)c1nc3ccccc3nc1n2CCn1c(=O)oc2ccccc21 | 34* | 0 | -8 | -3 | -1
Cc1ccccc1NC(=O)c1ccc(F)c(S(=O)(=O)N(C)Cc2ccccc2)c1 | / | 0 | / | / | 13
Cc1cc(C)nc(SCc2cn3ccccc3n2)n1 | 38* | -1 | 10 | 0 | -1
O=[N+]([O-])c1ccc(C2=NN(c3ccccc3)C(c3ccco3)C2)cc1 (stereo not given) | -3 | 56* | -6 | 0 | 3
Cc1cc(Oc2ccc(C#N)cc2)nc(NCc2ccccc2)n1 | 42* | 1 | -5 | -1 | 28
COc1ccc(-c2nc3scc(CCNS(=O)(=O)c4ccc5c(c4)OCCO5)n3n2)cc1 | / | 0 | / | / | 17
CCOc1ccccc1N(CC)C(=O)c1cc2c(=O)[nH]c3ccc(C)cc3c2s1 | / | 0 | / | / | -1
COc1cc(C2NC(=O)N(C)C3=C2C(=O)N(c2ccccc2)C3)ccc1O (stereo not given) | / | 0 | / | / | 0
N#Cc1ccccc1OCCCN1CCC(Cc2ccccc2)CC1 | 85* | 0 | -7 | 0 | -27
COc1ccc(CN2CCC(C(=O)N(C)CCc3ccc(OC)c(OC)c3)CC2)c(OC)c1 | -11 | 0 | -19 | 2 | 31*
COc1ccc(OC)c(S(=O)(=O)NCCc2csc3nc(-c4ccccc4)nn23)c1 | / | 1 | / | / | /
COc1ccc(N2CCN(CCCNC(=O)c3cnn(-c4ccc(C)cc4)c3-n3cccc3)CC2)cc1 | / | -1 | / | / | 1
O=C(c1ccc(N2C(=O)C3CC=C(Cl)CC3C2=O)cc1)N1CCCCC1 (stereo not given) | 38* | 0 | 5 | -2 | -4
